Experiment [1] deals with Retinoic acid receptor RXR-alpha (Homo sapiens) (UniProt P19793). The experiment in a line: OT_NURR1_NURR1RXRa_0480: Odyssey Thera (OT) 8-hour HEK293T Protein Complementation Assay for Nurr1/retinoid X receptor (RXR) (AID 2283385). The procedure, abridged:
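HEK293T cells expressing Nurr1 and RXRα fused to reporter fragments were dosed with compound for 8 hours. Complex formation was read as fluorescence intensity and analysed as gain of signal against DMSO as baseline.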

The target is the same in experiment [2]. The experiment in a line: OT_NURR1_NURR1RXRa_1440: Odyssey Thera (OT) 24-hour HEK293T Protein Complementation Assay for Nurr1/retinoid X receptor (RXR) (AID 2283386). The procedure, abridged: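 HEK293T cells were dosed with compound and read 24 h later by fluorescence intensity in a protein-fragment complementation format, where Nurr1–RXRα interaction reconstitutes a split reporter. Activity was fitted as gain of signal relative to DMSO baseline.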

In experiment [3] the target is Peroxisome proliferator-activated receptor gamma (Homo sapiens) (UniProt P37231). Nature of the experiment: OT_PPARg_PPARgSRC1_0480: Odyssey Thera (OT) 8-hour Protein-Complementation Assay for Peroxisome Proliferator-activated Receptor Gamma / SRC-1 Co-activator (AID 2283387).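 Further: nuclear to cytoplasmic split Venus YFP fluorescence ratio reporting PPARg SRC-1 interaction.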 The procedure, abridged:
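Protein-fragment complementation of split Venus YFP reports PPARg/SRC-1 interaction in HEK293T (transfected 48 h before treatment), exposed 8 h. Readout: N/C fluorescence ratio at 488 nm from imaging, Draq5 for segmentation, positive fit relative to DMSO.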

Experiment [4] shares this target. Nature of the experiment: OT_PPARg_PPARgSRC1_1440: Odyssey Thera (OT) 24-hour Protein-Complementation Assay for Peroxisome Proliferator-activated Receptor Gamma/ SRC-1 Co-activator (AID 2283388).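 Further: nuclear to cytoplasmic ratio of reconstituted Venus YFP fluorescence in fixed imaged cells.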 The procedure, abridged:
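Protein-fragment complementation between PPARg and coactivator SRC-1 was measured by fluorescence imaging in transiently transfected HEK293T cells after 24 h treatment. Signal was quantified as N/C ratio in the 488 nm channel, with DMSO as negative control.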

The nature of experiment [5]: CEETOX_H295R_OHPREG: CeeTox H295R High-throughput Steroidogenesis Assay for OH-Pregnenolone (OHPREG) (AID 2283434; active means hit-call score of the fitted dose curve at least 0.9, where 1 is the maximum; inactive means score below 0.9). Conditions: actives raise or lower the signal. The procedure, abridged:
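H295R cells pre-stimulated 48 h with 10 uM forskolin, then exposed 48 h to chemical in 0.1% DMSO. 17alpha-hydroxypregnenolone in medium quantified by MTBE extraction and HPLC-MS/MS; bidirectional fit versus DMSO, viability checked by MTT.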

Experiment [6] can be described thus: CEETOX_H295R_OHPROG: CeeTox H295R High-throughput Steroidogenesis Assay for OH-Progesterone (OHPROG) (AID 2283435; active means hit-call score of the fitted dose curve at least 0.9, where 1 is the maximum; inactive means score below 0.9). The note with it: actives raise or lower the signal. The procedure, abridged:
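H295R human adrenal cells were prestimulated 48 h with 10 uM forskolin, then exposed 48 h to test chemical (0.1% DMSO final). 17alpha-hydroxyprogesterone in medium was measured by HPLC-MS/MS after MTBE extraction; bidirectional fitting vs DMSO.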

Experiment [7] can be described thus: CEETOX_H295R_ANDR: CeeTox H295R High-throughput Steroidogenesis Assay for Androstenedione (ANDR) (AID 2283436; active means hit-call score of the fitted dose curve at least 0.9, where 1 is the maximum; inactive means score below 0.9). Conditions: actives raise or lower the signal. The procedure, abridged:
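H295R cells, following OECD 456 with minor changes, exposed to chemicals for 48 h. Androstenedione in the medium was quantified by HPLC-MS/MS after MTBE extraction. Fitting was bidirectional versus DMSO; chemicals were diluted until MTT viability was ≥70%.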

Experiment [8] is described as follows: CEETOX_H295R_11DCORT: CeeTox H295R High-throughput Steroidogenesis Assay for 11-Deoxycortisol (11DCORT) (AID 2283432; active means hit-call score of the fitted dose curve at least 0.9, where 1 is the maximum; inactive means score below 0.9;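 on AC50: 11-deoxycortisol secreted into the medium measured by LC-MS/MS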). The note with it: actives raise or lower the signal. The procedure, abridged: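 Human adrenal H295R cells were prestimulated with 10 uM forskolin for 48 h, then exposed to test chemical (0.1% DMSO final) for 48 h. Medium 11-deoxycortisol was quantified by MTBE extraction and HPLC-MS/MS; bidirectional fitting relative to DMSO.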

Experiment [9] is described as follows: CEETOX_H295R_CORTIC: CeeTox H295R High-throughput Steroidogenesis Assay for Corticosterone (CORTIC) (AID 2283437; active means hit-call score of the fitted dose curve at least 0.9, where 1 is the maximum; inactive means score below 0.9;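 further: corticosterone secreted into medium quantified by mass spectrometry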). Conditions: actives raise or lower the signal. The procedure, abridged:
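H295R adrenal cells prestimulated 48 hours with 10 uM forskolin, then exposed 48 hours to chemical in 0.1% DMSO. Corticosterone in medium measured by HPLC-MS/MS after MTBE extraction; MTT viability in the same wells; bidirectional fit versus DMSO.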

Experiment [10] in a line: CEETOX_H295R_CORTISOL: CeeTox H295R High-throughput Steroidogenesis Assay for Cortisol (AID 2283438; active means hit-call score of the fitted dose curve at least 0.9, where 1 is the maximum; inactive means score below 0.9;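 further: cortisol secreted into medium quantified by LC-MS/MS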). Conditions: actives raise or lower the signal. The procedure, abridged: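 H295R human adrenal cells were prestimulated 48 h with 10 uM forskolin, then exposed 48 h to test chemical (0.1% DMSO final). Medium cortisol was quantified by HPLC-MS/MS after MTBE extraction; bidirectional fitting relative to DMSO baseline.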

What is called AC50 is the concentration giving half of the maximal activity seen.

Molecules are shown by their SMILES. Values joined by “and” are separate entries in the source; they are usually repeats but may differ in a detail not shown here. Identical values can stand only once. Inconclusive results are not listed. Some structures have more than one record in an assay (separate samples or runs), and their calls can disagree. Active and inactive are the calls of the source. How the source made its calls, unless noted: active means hit-call score of the fitted dose curve at least 0.9, where 1 is the maximum; inconclusive means response in the unintended direction; inactive means score below 0.9.

Sequence of Peroxisome proliferator-activated receptor gamma (Homo sapiens) (P37231 whole entry, looked up, the tested form may be a part): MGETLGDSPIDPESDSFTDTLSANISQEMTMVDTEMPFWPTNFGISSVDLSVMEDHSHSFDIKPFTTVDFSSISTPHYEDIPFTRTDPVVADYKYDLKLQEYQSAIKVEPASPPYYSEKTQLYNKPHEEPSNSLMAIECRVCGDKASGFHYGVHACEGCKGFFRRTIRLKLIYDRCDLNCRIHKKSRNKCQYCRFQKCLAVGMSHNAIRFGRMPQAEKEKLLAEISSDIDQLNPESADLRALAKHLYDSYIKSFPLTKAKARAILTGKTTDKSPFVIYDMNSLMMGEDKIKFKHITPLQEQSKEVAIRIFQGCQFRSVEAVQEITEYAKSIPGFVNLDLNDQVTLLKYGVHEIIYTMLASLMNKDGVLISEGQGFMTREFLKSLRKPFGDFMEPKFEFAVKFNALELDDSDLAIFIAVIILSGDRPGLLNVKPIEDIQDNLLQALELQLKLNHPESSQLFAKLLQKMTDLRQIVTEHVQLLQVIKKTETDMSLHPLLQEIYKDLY
Sequence of Retinoic acid receptor RXR-alpha (Homo sapiens) (P19793 whole entry, looked up, the tested form may be a part): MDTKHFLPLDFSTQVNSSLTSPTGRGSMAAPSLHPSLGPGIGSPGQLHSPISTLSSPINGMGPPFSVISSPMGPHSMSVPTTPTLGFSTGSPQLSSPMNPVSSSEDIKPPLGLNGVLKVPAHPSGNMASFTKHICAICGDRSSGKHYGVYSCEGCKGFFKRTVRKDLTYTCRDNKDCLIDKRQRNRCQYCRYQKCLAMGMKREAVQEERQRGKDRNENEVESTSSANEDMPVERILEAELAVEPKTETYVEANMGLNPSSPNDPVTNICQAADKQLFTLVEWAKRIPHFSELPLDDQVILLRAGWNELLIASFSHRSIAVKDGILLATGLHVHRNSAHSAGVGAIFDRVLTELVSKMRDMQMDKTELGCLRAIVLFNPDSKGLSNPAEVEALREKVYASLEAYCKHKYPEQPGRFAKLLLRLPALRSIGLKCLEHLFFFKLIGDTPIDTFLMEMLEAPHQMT

As for `CCCCC(CC)COC(=O)c1ccccc1C(=O)O` (stereo unspecified), the call in experiment [1] was inactive.
On to `CC(C)(c1ccc(O)cc1)c1ccc(O)cc1`, for which the call in experiment [1], in experiment [2], in [3], in [4], in experiment [5] and in experiment [6] was inactive. Further, in experiment [7], the AC50 is 3.26 µM (active) [middle of 4 runs].
In the case of `C[C@]12CC[C@@H]3c4ccc(O)cc4C[C@@H](CCCCCCCCCS(=O)CCCC(F)(F)C(F)(F)F)[C@H]3[C@@H]1CC[C@@H]2O` (stereo partly specified), the call in experiment [1], in experiment [3] and in experiment [4] was inactive.
Regarding `CCN(CC)C(=O)c1cccc(C)c1`, the outcome in experiment [1], in [3] and in experiment [4] was inactive.
Take `C=CCOC(Cn1ccnc1)c1ccc(Cl)cc1Cl` (stereo unspecified): the AC50 is 58.3 µM (active) and 85.7 µM (active) in [1]; 78.5 µM (active) and 79 µM (active) in experiment [2]; 0.775 µM (active) in experiment [8]; 0.142 µM (active) in experiment [6]; 159 nM (active) in [10]. Besides, the outcome in [3], in experiment [4], in experiment [5] and in [9] was inactive.
With `CCOC(=O)C(C)Oc1ccc(Oc2nc3ccc(Cl)cc3o2)cc1` (stereo unspecified), in experiment [1], the AC50 was 78.9 µM (active). In addition, the compound was called inactive in [1], in [3] and in experiment [4].
With `O=C(c1ccccc1)C1CCCCC1`, the compound was classed as inactive in experiment [1], in [2], in experiment [3] and in [4].
Turning to `O=C(O)c1ccccc1`, the compound was called inactive in experiment [1], in experiment [2], in [3] and in experiment [4].
On to `C[C@]12C[C@H](O)[C@H]3[C@@H](CCC4=CC(=O)CC[C@@]43C)[C@@H]1CC[C@@H]2C(=O)CO`, for which the compound was called inactive in experiment [1], in [2], in [3], in experiment [4] and in experiment [10]. The AC50 in experiment [8] is 34.4 µM (active); in [5] it was 16.1 µM (active); in experiment [6], 72.2 µM (active); in experiment [9], 1.04 µM (active).
Consider `O=C(Nc1ccc([N+](=O)[O-])cc1Cl)c1cc(Cl)ccc1O`, for which, in experiment [1], the AC50 was 1.19 µM (active). Besides, the call in [1], in [3], in experiment [4], in [8], in experiment [5] and in experiment [6] was inactive. Moreover, the compound was classed as inactive in experiment [9] and in experiment [10].
With `CCCOC(=O)NCCCN(C)C`, the compound was classed as inactive in [1], in [2], in experiment [3] and in [4].
Take `COCCO`: the call in [1], in experiment [3] and in experiment [4] was inactive.
`CCCN(CCC)c1c([N+](=O)[O-])cc(C(F)(F)F)c(N)c1[N+](=O)[O-]`: the AC50 in [1] was 32.7 µM (active) and 55.6 µM (active). For the same compound, the result in experiment [3] and in experiment [4] was inactive.
Turning to `COC(=O)c1ccccc1C(=O)O`, the call in experiment [1], in experiment [3] and in experiment [4] was inactive.
For the compound `CCC(C)OC(=O)N1CCCCC1CCO` (stereo unspecified), the result in experiment [1], in [3] and in experiment [4] was inactive.
Regarding `CCOC(=O)COc1cc(-n2ncc(C(F)(F)F)c(C)c2=O)c(F)cc1Cl`, the outcome in experiment [1], in experiment [2], in experiment [3] and in [4] was inactive.
On to `N#CSCSc1nc2ccccc2s1`, for which the call in [1], in experiment [3] and in experiment [4] was inactive.
Take `Cc1nn(C)c(Oc2ccccc2)c1C=NOCc1ccc(C(=O)OC(C)(C)C)cc1`: in [1], the half-maximal activity concentration (AC50) was 11.3 µM (active). Also, the outcome in experiment [1], in experiment [3] and in [4] was inactive.
For `CSC(=O)c1cccc2nnsc12`, the outcome in experiment [1], in experiment [2], in [3], in [4], in [8] and in experiment [7] was inactive. In experiment [10], the result was inactive. Besides, the AC50 in experiment [5] was 55.6 µM (active); in experiment [6], 50 µM (active); in [9], 23 µM (active).
`COC(=O)CSc1cc(N=c2sc(=O)n3n2CCCC3)c(F)cc1Cl`: the compound was classed as inactive in experiment [1], in [3] and in experiment [4].
For the compound `CN(C)C(=O)Nc1ccc(Cl)c(Cl)c1`, the compound was called inactive in experiment [1], in [2], in [3], in [4], in [8] and in experiment [5]. Further, the outcome in [9] and in [10] was inactive. Moreover, the values for the AC50 in experiment [6] and in experiment [7] were 42.6 µM (active) and 30.8 µM (active), respectively.
Consider `CCCCCCC(C)OC(=O)COc1nc(F)c(Cl)c(N)c1Cl` (stereo unspecified), for which the AC50 in experiment [1] was 79.2 µM (active). Moreover, the call in experiment [1] and in experiment [2] was inactive.
Turning to `CCOC(=O)NCCOc1ccc(Oc2ccccc2)cc1`, the AC50 in [1] was 2.34 µM (active). The compound was classed as inactive in [1], in experiment [3] and in experiment [4].
With `CCCCOC(=O)C(C)Oc1ccc(Oc2ccc(C(F)(F)F)cn2)cc1` (stereo unspecified), in experiment [1], the AC50 was 65.1 µM (active). The outcome in experiment [1], in experiment [2], in experiment [3] and in [4] was inactive.
For `CCCN(CCC)C(=O)SCC`, the result in [1], in experiment [2], in [3], in experiment [4], in experiment [8] and in experiment [5] was inactive. In addition, the outcome in experiment [6], in experiment [7], in [9] and in [10] was inactive.
For the compound `O=C(c1ccc(O)cc1O)c1ccc(O)cc1O`, the compound was called inactive in experiment [1], in experiment [3] and in experiment [4].
On to `S=C(S)NCCNC(=S)S.[Mn+2].[S-]C([S-])=NCCN=C([S-])[S-].[Zn+2]`, for which the result in experiment [1], in experiment [3], in experiment [4], in experiment [8], in [5] and in experiment [6] was inactive. Further, the call in experiment [9] and in experiment [10] was inactive.
Consider `CCN(Cc1c(F)cccc1Cl)c1c([N+](=O)[O-])cc(C(F)(F)F)cc1[N+](=O)[O-]`, for which the outcome in [1], in experiment [3], in experiment [4] and in [5] was inactive. Besides, in experiment [6], the AC50 was 15.3 µM (active).

(Values after PubChem BioAssay (EPA / NIEHS).)
